From ChEMBL document CHEMBL3988442, “University of Dundee, Small-Polar-MMV Screening Library” (2021)
Among all 48,000 compounds or so, about 13,000 (27%) showed an effect of 50% or more. Some of the results follow.

tested on: Wolbachia pipientis; assay: Anti-Wolbachia Cell-Based Screen; assay type: functional; set-up: scale not given: in the data most compounds retested in dose-response had high values; conditions: 5 µM

SMILES	Percent Effect [%]
N#CCc1ccc(OCC(=O)NS(=O)(=O)c2ccc(Cl)s2)cc1	-0.9374
Cc1cc(N(C)C)cc(C2CCN(S(=O)(=O)c3cccnc3)C2)n1 (stereo unspecified)	129.7
Cc1n[nH]c(C)c1CNC(=O)c1cn(CCC2CCCCN2)nn1 (stereo unspecified)	-13.81
O=c1c2cccnc2cnn1CC(O)c1cccc(C(F)(F)F)c1 (stereo unspecified)	6.556
CCN(Cc1noc(CC(C)C)n1)Cc1ncccc1C(=O)O	0.41
CCCS(=O)(=O)N1CCN(c2cc(-n3nc(C)cc3C)nc(C)n2)CC1	56.72
CCc1cc(N2CCC(n3cc(C(=O)NC4CC4)nn3)CC2)ncn1	-11.68
CN(C)C(=O)N1CC2(CCOCC2)c2cc(NC(=O)CCO)ccc21	-8.643
O=C(c1nnn(-c2ccccc2F)c1-c1ccccn1)N1CCSCC1	6.252
CC(C)C(C)NC(=O)Nc1ccc(F)c(C(N)=O)c1 (stereo unspecified)	114.2
CN(C)CC1COCCN1C(=O)C1(c2cccs2)CCCC1.O=CO (stereo unspecified)	-9.313
O=C(Cn1nnc(-c2cc3ccccc3o2)n1)N1CCOCC1	-8.281
COCc1ccc(C(=O)N2CCCN(C(=O)OCC(C)C)CC2)cc1	6.896
CN(C)Cc1nnc(C(=O)N(C)Cc2ccc(C(F)(F)F)cc2)o1	-9.605
CC(C)CN1CC(C(=O)NCc2cccnc2-n2cccn2)CC1=O (stereo unspecified)	126
CNC(=O)C1CN(C(=O)c2ccccc2)Cc2cn(C)nc21 (stereo unspecified)	107.7
Cc1cnn(C2CCCN(C(=O)c3ccc(N(C)C)nn3)C2)c1 (stereo unspecified)	-2.152
COc1ccccc1C(=O)N1CCC(O)(c2cccc(C)c2C)CC1	6.429
CC(=O)N1CC(=O)N(c2cnn(C)c2)CC12CCN(Cc1ccoc1)C2 (stereo unspecified)	-11.13
Cc1cc(C(=O)NC2(c3ccc(Br)cc3)CC2)n(C)n1	77.44
CCn1cc2c(n1)C(COCC1CC1)CN(c1ccc(C)nn1)C2 (stereo unspecified)	10.52
c1ccc(-c2nc(CN3CCOC(Cn4cccn4)C3)cs2)cc1 (stereo unspecified)	-16.04

SMILES	Percent Effect [%]
O=C(O)C1(Oc2ccc3ccccc3c2)CCN(c2ncccn2)CC1	-9.781
Cc1ccc(N2CCc3sc(C(=O)NCCN4CCCC4)cc32)nn1	102.9
CN(C)c1cc(C2CCCN2)ccn1 (stereo unspecified)	114.7
O=C(O)C(F)(F)F.O=C(c1cc(C2CC2)on1)N1C[C@@H]2COC[C@]2(COc2cccnc2)C1	101.2
CCn1c(N)nc2cc(C(=O)NCCc3sccc3C)cnc21	9.086
Cc1c(F)cccc1S(=O)(=O)NC(C)(C)CN.Cl	-6.464
Cn1ncc(N2CCC(CNC3Cc4ccccc4C3)C2)cc1=O (stereo unspecified)	-0.06487
Cc1ccc(CN2CC[C@H]3[C@H](CC(Cn4cccn4)N3C)C2)s1.O=C(O)C(F)(F)F.O=C(O)C(F)(F)F.O=C(O)C(F)(F)F (stereo partly specified)	96
COc1ccc(S(=O)(=O)NCC(N)c2ccccc2)c(C)c1.Cl (stereo unspecified)	-12.16
CCc1nnc(SCC(=O)Nc2cc(C(C)(C)C)nn2C)[nH]1	-3.815
Cc1nc2n(n1)CC(Nc1ncnc3c1CCC3)CC2 (stereo unspecified)	2.355
CN(C)CCO[C@@H]1CC[C@H]2[C@H]1OCCN2C(=O)c1ccncc1	113.2
COc1ccc(CNC(=O)CNc2ccccc2OC)cc1	-12.04
O=C1CCCN1CCCN1CCCC(Cn2cncn2)C1 (stereo unspecified)	2.08
Cc1nc(-c2cccs2)ccc1C(=O)N1CCN(CC(C)O)CC1 (stereo unspecified)	6.494
Cc1cc(C)nc(N2CCC(c3cncc(-n4ccnc4)n3)CC2)n1	132.5
CSc1nccn1-c1cccc(C(=O)NCCCN2CCOCC2)c1	1.615
COc1ccccc1N1CC(NC(=O)Cn2cc(C(C)C)nn2)CC1=O (stereo unspecified)	82.88
CCC(CC)C(=O)N1CCN(C)c2ncccc2C1	-0.9461
Cc1noc([C@@]23CCO[C@@H]2CCN(S(=O)(=O)c2cccnc2)C3)n1	103
CN(Cc1nc(-c2ccccc2)c[nH]1)C(=O)NCC(=O)NC(C)(C)C	-12.98
COCCNC(C)c1ccc(-c2cccnc2)cc1 (stereo unspecified)	-4.646

SMILES	Percent Effect [%]
CCc1nc2n(n1)CC(Nc1cc(C)nc3ncnn13)CC2 (stereo unspecified)	-9.549
CCN1CCN(C(=O)CCC2CCN(C(=O)CCSC)CC2)CC1	1.019
OCC1(O)CCCN(Cc2nnc(-c3ccccc3)o2)CC1 (stereo unspecified)	97.17
CNS(=O)(=O)CCNC(=O)c1coc(COc2ccc(F)cc2)n1	-18.85
Cc1cc(-c2cc(F)ccc2C(=O)O)nc(C2CCCCN2C(C)C)n1 (stereo unspecified)	125.8
Cc1cccc(CN2CCC3(CC2)COC(COCC2CC2)C3)n1 (stereo unspecified)	102.1
CCC(C)N1CCc2c(C(=O)N3CCOCC3)n[nH]c2C1 (stereo unspecified)	-26.93
CN1CCN(C(=O)c2cc3c(s2)CCN3C(=O)C2CC2)CC1	-4.007
Cc1ccc2c(c1)CN(C(=O)c1cnc(C)cn1)C(CN(C)C)CO2.Cl (stereo unspecified)	102.7
COc1ccccc1N1CCN(CC[C@H](O)c2ccccc2)CC1=O	-5.081
CN(C)Cc1noc2c1CN(C(=O)c1ccncc1)CC2.O=C(O)C(F)(F)F.O=C(O)C(F)(F)F	-9.47
c1cc2c(cc1CSCc1noc(C3CC3)n1)OCCO2	98.07
CN(C)CCN(C)C(=O)c1cnc2c(c1)nc(-c1ccccc1Cl)n2C	-6.044
O=C(NC1CCCC1)N1C[C@H]2CN(c3ccncc3)C[C@@]2(C(=O)O)C1	-18.18
CSc1ccc(NCC(=O)NCC2CC2)cc1F	-20.57
c1cnc2c(-c3nccn3C[C@@H]3CCCN4CCCC[C@H]34)cccc2c1	5.22
O=C(C1SCCc2sccc21)N1CCN(CCO)CC1 (stereo unspecified)	1.361
CCN1Cc2ccccc2CC2(CCN(C(=O)N(C)C)CC2)C1=O	108.4
CCOC(=O)C(C)NC(=O)CCc1ccc(F)cc1 (stereo unspecified)	2.833
O=C(NCCN1CCNC1=O)c1cnc(-c2cccnc2)nc1	91.56
Cc1nc(C(=O)N2CCCC(c3nc(C(C)C)cs3)C2)c[nH]1 (stereo unspecified)	27.35
Cc1ccc(OCC2CCCN(CC3CCOCC3)C2)cc1 (stereo unspecified)	-21.59

SMILES	Percent Effect [%]
Cc1ccc2c(c1)C1(CCN(C(N)=O)CC1)CN2C(=O)N(C)C	10.3
CCN1CC(C(=O)N(C)Cc2ccon2)CC1=O (stereo unspecified)	8.13
O=C(c1sccc1C1CC1)N1CCN(Cc2cscn2)CC1	132.1
COC(=O)c1oc(CNC(C)(C)c2ccc3c(c2)OCCO3)cc1C	-6.562
CN1CCN(S(=O)(=O)c2ccc3c(c2)CN(C(=O)C(C)(C)C)CC3)CC1	-9.365
COc1ccc2c(c1)OCC(Cc1cnccc1N)C2 (stereo unspecified)	13.35
CC(=O)N1CCCC1c1nc(CN(C)C(=O)C(C)C)cc(N(C)C)n1 (stereo unspecified)	95.56
CC(C)C(C)(O)CNc1cccc(F)c1C#N (stereo unspecified)	29.17
Cc1cnn(CCNCc2ccccc2OCc2cccnc2)c1	-3.699
Cc1ccc(C(=O)NCc2ccccc2S(=O)(=O)N(C)CCO)cc1F	-6.958
Cc1ccc(S(=O)(=O)NC(C)(C)CN)c(F)c1.Cl	-7.288
CN(C)C[C@]12COC[C@H]1CN(Cc1ccc3c(c1)OCO3)C2.O=C(O)C(F)(F)F.O=C(O)C(F)(F)F	103.2
CCc1nc(N)nc(NCCC(=O)N2CCCC2)c1C	9.291
Cc1nccn1CCCn1cncc1-c1ccc2c(c1)CC(C)N2C.Cl (stereo unspecified)	92.09
F[C@@H]1CN(CC2CC2)C[C@@H]1OCc1nc2ccccc2[nH]1	-1.846
CS(=O)(=O)N1CCCC12CCCN(C(=O)c1ccnnc1)C2 (stereo unspecified)	0.7841
Cc1ccn2cc(C(=O)N3CCCC3c3c(C)nn(C)c3C)nc2c1 (stereo unspecified)	3.405
O[C@H]1CN(CCCOc2ccccc2F)CC[C@@]12CCCO2	134.4
Cn1cc(N2C[C@@H]3CN(Cc4ccoc4)C[C@@H]3C2=O)cn1.O=C(O)C(F)(F)F	-5.785
CC(C)NC(=O)CC1COC2(CCN(Cc3ccsc3)CC2)C1.O=C(O)C(F)(F)F (stereo unspecified)	89.57
CN1CCN(c2ccc3ccc(C(=O)N4CCCCO4)cn23)CC1.O=C(O)C(F)(F)F	-14.14
COC(=O)CCNC(=O)c1nnn(-c2ccccc2)c1C(F)(F)F	-9.818

SMILES	Percent Effect [%]
O=C(O)C(F)(F)F.O=C(c1ccco1)N1C[C@H]2CCCN(Cc3cccs3)[C@H]2C1	-3.839
Cc1ccc(NC2CCN(C(=O)c3cscn3)CC2)nn1	107.8
Cn1ccc(CN2CCC(Oc3ccccc3)CC2)cc1=O	0.4399
CCCc1nc(C)cc(N2CCNC(C(=O)NC3CC3)C2)n1 (stereo unspecified)	-8.099
CC(O)c1cccc(N2CCC3(CCC(=O)N(CC(N)=O)C3)CC2)n1 (stereo unspecified)	-13.92
COCCNC(=O)NCCCOC1CCCc2ccccc21 (stereo unspecified)	-3.457
O=C(O)C(F)(F)F.O=C(O)C(F)(F)F.O=C(O)C(F)(F)F.c1cnc(NCc2noc3c2CN(CCN2CCCC2)CC3)nc1	-9.81
CC(CC(=O)Nc1ncn(CC(=O)NCc2ccccc2)n1)C1CC1 (stereo unspecified)	-9.655
O=S(=O)(NC1CCCN(c2ncccn2)C1)N1CCCCCC1 (stereo unspecified)	-17.91
CCOCC(=O)N1CCc2c(CN(C)C)nn(C(C)C)c2C1.O=C(O)C(F)(F)F	-22.21
CCCc1nnnn1Cc1cn2c(C)cccc2n1	-18.43
O=C(NC1CC1)c1cnc2n1CCCC2	4.998
CC(C)c1cc(C(=O)N2CCCN(Cc3ccccc3)CC2)n[nH]1	-13.62
O=C(c1cnc(-c2cccs2)s1)N1CCCN2CCCC2C1 (stereo unspecified)	13.8
COc1ccc(CCC2CCCCN2)cc1.Cl (stereo unspecified)	100.4
CN(C)S(=O)(=O)N1C[C@H]2CCC[C@@]2(COCC2CCOCC2)C1	-9.423
CC(C)CN1CCCC1c1cc[nH]n1 (stereo unspecified)	114.8
COCC(=O)N1CCC2(CC1)CN(CC1CC1)c1ccc(F)cc12	102.5
